# Rows were chosen to be rich in hits. Some 3.4% of all compounds tested hit in one or more screens of this group.
# Mcl1 Bid PPI: disrupts binding of human Mcl-1 to Bid peptide; TR-FRET Mcl-1/Bid-Dy647 peptide binding, 1536-well; 0.97% of 220,000 active; inhibition, % at 21.7 µM;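 active = compounds that cut the binding signal by more than half at the single screening dose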;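 also: His-tagged Mcl-1 with europium anti-His antibody binding Bid BH3 peptide; 0% = Mcl-1 plus peptide wells and 100% = peptide-only wells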
# Target sequence (Q07820 whole entry, looked up): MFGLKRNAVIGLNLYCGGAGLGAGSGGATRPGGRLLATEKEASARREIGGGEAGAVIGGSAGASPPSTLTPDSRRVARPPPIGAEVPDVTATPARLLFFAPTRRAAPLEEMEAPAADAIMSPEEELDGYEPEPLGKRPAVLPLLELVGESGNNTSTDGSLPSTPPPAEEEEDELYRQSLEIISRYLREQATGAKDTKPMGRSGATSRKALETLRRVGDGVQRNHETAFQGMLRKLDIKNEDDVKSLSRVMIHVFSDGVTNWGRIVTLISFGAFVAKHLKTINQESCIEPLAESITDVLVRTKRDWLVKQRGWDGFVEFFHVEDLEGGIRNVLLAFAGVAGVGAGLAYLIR
# Mcl1-Noxa inh: disrupts binding of human Mcl-1 to Noxa peptide; Q07820; TR-FRET Mcl-1/Noxa peptide binding, 2 h; inhibition, % at 21.7 µM; 1.5% of 220,000 active;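 active = compounds that cut the protein-peptide binding signal by more than 50% relative to plate controls in a single-dose test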;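 also: His-tagged Mcl-1 with rhodamine Noxa BH3 peptide and terbium anti-His antibody; 0% = Mcl-1 plus Noxa peptide wells and 100% = peptide-only wells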
# NCF1 inh: inhibitors of human p47phox binding. P14598. 0.53% of 220,000 active. inhibition, % at 24.7 µM. p47phox/p22phox peptide binding, fluorescence polarization, 2 h. AID 1274;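 also: 0% = p47phox with labelled peptide and 100% = labelled peptide alone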
# 14-3-3 Bad PPI: disrupts binding of bovine 14-3-3 zeta to phospho-Bad peptide | AID 781 | inhibition, % at 21.7 µM | P63103 | TR-FRET 14-3-3zeta/Dy647-pBad peptide displacement, 1 h | 0.71% of 220,000 active;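 active = inhibition above about 70%, limit read from the data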;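 also: 0% = full 14-3-3 plus peptide FRET controls and 100% = background without 14-3-3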
# eIF4E 4G PPI: blocks eIF4E binding to eIF4G. inhibition, % at 21.7 µM. TR-FRET eIF4E-eIF4GI(517-606) binding, 2 h. 0.37% of 220,000 active;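 also: 0% = full FRET control wells and 100% = background wells lacking eIF4GI fragment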
# Mcl-1 Bim block: human Bim-Mcl-1 interaction inhibition; Bead-based flow cytometry, Bim peptide-Mcl-1 binding; 0.1% of 190,000 active; Q07820; inhibition, % at 10 µM; in the data active = inhibition above about 40%;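 also: 0% = no compound tracer wells and 100% = peptide blocker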
# Numbers without * were called inactive; . = no result shown; [ ] = dose if it differs, or a comment.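 The calls were made as follows, unless noted: active = inhibition above about 30% (limit read from the data); inactive = the rest.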
SMILES,Mcl1 Bid PPI,Mcl1-Noxa inh,NCF1 inh,14-3-3 Bad PPI,eIF4E 4G PPI,Mcl-1 Bim block
O=C(O)CC12CC3CC(C1)CC(n1cncn1)(C3)C2,-22.4,3.8,-5.2,23.0,0.1,0.0
Cc1ccc(-c2nnc3ccc(SC(C)C(=O)O)nn23)cc1 (stereo not given),-7.9,77.6*,18.7,5.8,-0.9,-2.0
Cc1nc(C)c(C(=O)NNC(=O)Nc2ccc(Cl)cc2)s1,-19.5,-3.9,-8.4,-0.5,-1.3,.
COc1cc(/C=C/c2nnc3c4ccccc4ncn23)cc(OC)c1OC,2.2,52.3*,23.3,2.3,1.9,-5.0
Cc1c(C(=O)N/N=C/c2ccc(-c3ccccc3[N+](=O)[O-])o2)sc(N)c1C#N,80.0*,99.3*,-0.2,21.1,4.7,-3.0
O=C1c2cccc3cccc(c23)C(=O)N1/N=C/c1ccc(O)cc1O,28.1,59.6*,-119.7,14.8,-2.4,-3.0
c1ccc2nc3c(cc2c1)CCCCC3,-57.3,-3.0,-2.7,6.0,-3.4,.
COc1ccc(OC(=O)c2cnc3n(c2=O)CCS3)cc1,-12.7,-13.0,-8.0,0.8,3.2,.
Cc1ccc(C)c(NC(=O)CSc2nnc(C)c(=O)n2N)c1,-1.9,1.9,-3.8,-0.4,0.5,-1.0
Cc1ccc(/C=C2/C(=O)c3ccc(C(=O)O)cc3C2=O)o1,-95.2,72.1*,-31.9,12.9,6.2,0.0
CCN1CCN(Cc2ccc(NC(=O)c3ccc(C)c(NC(=O)c4cc(-c5ccc(Br)cc5)n[nH]4)c3)cc2C(F)(F)F)CC1,-20.8,-11.3,63.4*,-16.7,17.5,.
CC(C)c1ccc(NC(=O)N2CCCC2C(=O)Nc2ccc(-n3cnnn3)cc2)cc1 (stereo not given),-20.4,-4.6,0.2,-4.8,1.6,0.0
Cc1ccc(S(=O)(=O)NNc2ccccc2)cc1,64.1*,19.3,13.1,38.2,-6.0,-2.0
O=c1c2c3nc4ccccc4nc3n(Cc3ccccc3)c2ncn1Cc1ccco1,1.8,73.3*,-111.6,12.7,-4.9,4.0
CCN1C(=O)C(C)S/C1=N\S(=O)(=O)c1ccc(F)cc1 (stereo not given),0.8,75.0*,1.9,-0.1,3.2,-1.0
COc1cc(NC(=O)CSc2nccc(C)n2)c(C(=O)O)cc1OC,-9.3,7.2,-11.7,14.2,-1.3,-5.0
CCCc1nnc(NC(=O)OCC)s1,1.7,-12.7,.,1.1,1.9,0.0
CCOC(=O)c1ccc(NC(=O)COc2ccc(S(=O)(=O)NC(C)CC)cc2)cc1 (stereo not given),-18.9,5.1,-8.2,-3.8,12.8,1.0
O=Cc1ccccc1-n1cccn1,2.4,10.7,-4.6,-7.2,-2.3,4.0
CN1C(=O)C(O)(CC(=O)/C=C/c2ccco2)c2cc(Br)ccc21 (stereo not given),-42.6,9.5,-5.1,83.2*,-3.8,9.0
C=CSc1sc(Cl)c(N(CC)CC)c1[N+](=O)[O-],-55.5,52.3*,13.1,-4.6,0.5,-1.0
CCOc1ccc(Br)cc1S(=O)(=O)Nc1ccc(NC(=O)c2ccccc2F)cc1,-24.8,-15.9,-23.4,-10.7,11.2,-4.0
CCCCCC(=O)Nc1ccc(N2CCN(C(=O)c3ccccc3)CC2)cc1,-48.8,2.4,-6.6,81.6*,3.8,-4.0
CCC1CCCCN1C(=O)CCc1nnc(C2CCCCC2)o1 (stereo not given),-12.6,-0.7,0.8,-5.3,0.2,2.0
CC1(C)OC(C)(C)/C(=C/Nc2ccc(O)cc2)C1=O,-32.9,57.0*,21.1,9.8,20.5,15.0
SMILES,Mcl1 Bid PPI,Mcl1-Noxa inh,NCF1 inh,14-3-3 Bad PPI,eIF4E 4G PPI,Mcl-1 Bim block
CSC1=NCCN1C(=O)C12CC3CC(CC(C3)C1)C2,-0.9,30.5,16.2,1.8,0.9,-4.0
CC(C)(C)N1CC(c2nc3ccccc3n2Cc2ccccc2)CC1=O (stereo not given),5.6,4.5,-8.1,1.9,-2.1,-2.0
COc1cccc(OC)c1C(=O)Nc1nc2ccc([N+](=O)[O-])cc2s1,17.0,5.7,-5.6,9.9,2.1,-1.0
CCOC(=O)c1ccc(NC(=O)Nc2cc(C)cc(C)n2)cc1,-28.2,-7.3,-5.6,-19.4,-0.4,0.0
CCN(CC)C(=O)c1c(C)[nH]c(=S)c(C#N)c1-c1ccco1,-82.6,58.9*,-5.5,-17.5,3.4,-1.0
Cn1cnc(S(=O)(=O)Nc2ccc(OC(F)F)cc2)c1,7.5,-6.7,-8.2,2.8,-6.0,.

# Screening data from PubChem BioAssay.
